According to PubChem BioAssay (EPA / NIEHS):
“And” between values parts separate entries of the source, which are not always exact repeats. Equal values may be shown once. Results filed as inconclusive are left out. The source made the active and inactive calls. How the source made its calls: active means hit-call score of the fitted dose curve at least 0.9, where 1 is the maximum; inconclusive means response in the unintended direction; inactive means score below 0.9.

These compounds were tested against Retinoic acid receptor RXR-alpha (Homo sapiens) (UniProt P19793) (assay: ATG_RXRa_TRANS: Attagene TRANS-FACTORIAL HepG2 Assay for human Retinoid X Receptor alpha (RXRa) (AID 2283012)).
Sequence of Retinoic acid receptor RXR-alpha (Homo sapiens) (P19793 whole entry, looked up, the tested form may be a part): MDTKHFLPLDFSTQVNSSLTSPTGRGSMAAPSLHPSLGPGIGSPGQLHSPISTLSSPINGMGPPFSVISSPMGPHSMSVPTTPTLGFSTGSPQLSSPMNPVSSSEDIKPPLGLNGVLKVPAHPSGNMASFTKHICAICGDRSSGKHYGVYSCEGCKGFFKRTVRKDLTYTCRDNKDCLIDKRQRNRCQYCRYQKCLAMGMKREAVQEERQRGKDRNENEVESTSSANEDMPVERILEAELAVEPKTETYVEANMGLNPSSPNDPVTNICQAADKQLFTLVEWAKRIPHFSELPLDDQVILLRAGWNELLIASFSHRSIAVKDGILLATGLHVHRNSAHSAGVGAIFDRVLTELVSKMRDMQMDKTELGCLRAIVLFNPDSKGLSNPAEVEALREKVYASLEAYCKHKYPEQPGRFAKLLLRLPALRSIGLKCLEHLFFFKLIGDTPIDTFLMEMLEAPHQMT
Method in brief: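 Chimeric NR-GAL4 trans-activation in HepG2, 24 h treatment; reporter transcripts quantified by fluorescence on capillary electrophoresis, analysed for upward change from DMSO.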

SMILES | outcome
O=CC(F)(F)C(F)(F)C(F)(F)C(F)F | inactive
COc1cc([N+](=O)[O-])ccc1N | inactive
O=CC(F)(F)C(F)(F)C(F)(F)F | inactive
Cc1cccc2c1ccc1ccccc12 | inactive
C=CC(=O)OCCC(F)(F)C(F)(F)C(F)(F)C(F)(F)C(F)(F)C(F)(F)C(F)(F)C(F)(F)F | inactive
Cc1ccc(C(=O)c2ccccc2)cc1 | inactive
O=C(Nc1cccc([N+](=O)[O-])c1)c1cc2ccccc2cc1O | inactive
O=C(F)C(F)(F)C(F)(F)C(F)(F)C(F)F | inactive
CCCCCCc1ccc(N)cc1 | inactive
O=C(O)c1cccc(C(=O)O)n1 | inactive
CCCCCCCCCCCCCC[n+]1ccccc1 | inactive
O=C(O)C(=O)O | inactive
Cc1ccc(S(=O)(=O)O)cc1 | inactive
Clc1ccc2c(Cl)ccnc2c1 | inactive

Each compound was assayed against human Retinoid X Receptor beta (RXRb), RXRB (gene 6257) (UniProt P28702) (assay: ATG_RXRb_TRANS: Attagene TRANS-FACTORIAL HepG2 Assay for human Retinoid X Receptor beta (RXRb) (AID 2283013)).
Sequence of human Retinoid X Receptor beta (RXRb), RXRB (gene 6257) (P28702 whole entry, looked up, the tested form may be a part): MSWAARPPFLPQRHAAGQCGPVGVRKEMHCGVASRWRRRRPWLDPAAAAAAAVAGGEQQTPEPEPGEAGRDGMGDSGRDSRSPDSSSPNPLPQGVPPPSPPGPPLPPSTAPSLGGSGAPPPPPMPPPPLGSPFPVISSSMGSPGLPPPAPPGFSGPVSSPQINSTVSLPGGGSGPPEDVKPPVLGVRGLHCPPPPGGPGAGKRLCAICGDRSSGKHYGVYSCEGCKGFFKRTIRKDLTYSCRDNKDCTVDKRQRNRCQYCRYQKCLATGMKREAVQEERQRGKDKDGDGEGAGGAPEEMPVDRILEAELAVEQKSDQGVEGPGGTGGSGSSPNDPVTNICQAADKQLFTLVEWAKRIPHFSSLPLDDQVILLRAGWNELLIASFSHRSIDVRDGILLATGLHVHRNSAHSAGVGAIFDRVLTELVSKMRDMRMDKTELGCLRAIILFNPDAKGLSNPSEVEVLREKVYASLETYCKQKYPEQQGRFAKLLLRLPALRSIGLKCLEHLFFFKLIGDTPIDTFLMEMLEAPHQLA
Method in brief: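 After a 24 h incubation with test chemical, transfected HepG2 cells carrying NR-Gal4 fusions and GAL4-UAS reporter transcription units yield RNA whose reporter cDNA is FAM-labelled, HpaI-cut and sized by capillary electrophoresis; increases over DMSO are scored.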

SMILES | outcome | AC50
O=C(CC(=O)C(F)(F)C(F)(F)C(F)(F)F)c1cccs1 | inactive | –
Cc1[nH]nc2c1N=C(c1ccccc1Cl)c1cc([N+](=O)[O-])ccc1N2 | inactive | –
CC(C)[C@@H]1CC[C@@H](C)C[C@H]1O | inactive | –
CCc1ccccc1O | inactive | –
O=C1c2ccc(O)c(O)c2C(=O)c2c(O)ccc(O)c21 | inactive | –
CCCCCC(C)OC(=O)COc1ccc(Cl)c2cccnc12 (stereo unspecified) | inactive | –
O=C1Cc2ccccc2N1c1c(Cl)cccc1Cl | inactive | –
CC1=CC(=O)c2ccccc2C1=O | inactive | –
CCOC=C(C(=O)OCC)C(=O)OCC | inactive | –
CCCCCCOC(=O)c1ccc(O)cc1 | – | 33.4 µM (active)
C=CCOCC(CO)(CO)CO | inactive | –
Cc1ccccc1C(OCCN(C)C)c1ccccc1 (stereo unspecified) | inactive | –
O=S(=O)(O)c1ccccc1 | inactive | –
CCOC(OCC)C(=O)c1ccccc1 | inactive | –
C[N+](C)(CCCNS(=O)(=O)CCC(F)(F)C(F)(F)C(F)(F)C(F)(F)C(F)(F)C(F)(F)F)CC(=O)[O-] | inactive | –
CCCCCCCCCCCC(=O)O | inactive | –
O=C(NCc1ncc(C(F)(F)F)cc1Cl)c1c(Cl)cccc1Cl | inactive | –
CC1COCc2cc3c(cc21)C(C)(C)C(C)C3(C)C (stereo unspecified) | – | 8.91 µM (active)
Cc1cc(=O)oc2cc(O)ccc12 | inactive | –

SMILES | outcome | AC50
CC(=O)Nc1ccc(S(N)(=O)=O)cc1 | inactive | –
Cc1cc(C(C)(C)C)c(O)c(C(C)(C)C)c1 | – | 918 nM (active) and 88 nM (active)
O=S(=O)(O)c1ccc2cc(O)ccc2c1 | inactive | –
CCOC(=O)CN[C@@H](C(=O)N1CC[C@H]1C(=O)NCc1ccc(/C(N)=N/O)cc1)C1CCCCC1 | – | 1.42 µM (active)
O=CC(F)(F)C(F)(F)C(F)(F)C(F)F | inactive | –
COc1cc([N+](=O)[O-])ccc1N | inactive | –
O=CC(F)(F)C(F)(F)C(F)(F)F | inactive | –
Cc1cccc2c1ccc1ccccc12 | – | 22.6 µM (active)
C=CC(=O)OCCC(F)(F)C(F)(F)C(F)(F)C(F)(F)C(F)(F)C(F)(F)C(F)(F)C(F)(F)F | inactive | –
Cc1ccc(C(=O)c2ccccc2)cc1 | – | 75.9 µM (active)
O=C(Nc1cccc([N+](=O)[O-])c1)c1cc2ccccc2cc1O | inactive | –
O=C(F)C(F)(F)C(F)(F)C(F)(F)C(F)F | inactive | –
CCCCCCc1ccc(N)cc1 | inactive | –
O=C(O)c1cccc(C(=O)O)n1 | inactive | –
CCCCCCCCCCCCCC[n+]1ccccc1 | inactive | –
O=C(O)C(=O)O | inactive | –
Cc1ccc(S(=O)(=O)O)cc1 | inactive | –
Clc1ccc2c(Cl)ccnc2c1 | inactive | –
